Most compounds without a hit are left out; they make up all but 9.5% or so of the library.
Tau fibril FP – tau fibrillization inhibition (FP) | Potency, µM (highest dose often 57.7 µM), usual class: inhibitors | P10636 | hit rate 0.39% among 280,000 | AID 1468 | K18 P301L tau heparin fibrillization, Alexa594 FP, 6 h; note: nearly all actives have a fitted effect of over 55% in size
Target sequence (P10636 561-689 P618L limits assumed): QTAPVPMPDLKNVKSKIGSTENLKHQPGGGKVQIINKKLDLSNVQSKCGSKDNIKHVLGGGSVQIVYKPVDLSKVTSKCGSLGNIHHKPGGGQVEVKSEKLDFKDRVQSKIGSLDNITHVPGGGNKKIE
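FP of Alexa 594-tau after heparin (20 uM) induction. Substrate: human K18 P301L, 15 uM unlabeled, 0.24 uM labeled. Buffer 100 mM sodium acetate pH 7. 6 hr, 37 C.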
ALDH1A1 inh – inhibitors of human aldehyde dehydrogenase 1A1; Purified ALDH1A1, NADH fluorescence, propionaldehyde substrate; Potency, µM (top dose mostly 75.3 µM), hits mostly inhibitors; hit rate 7.3% among 220,000; active = well fitted inhibition curve with a large enough effect, not every such curve was filed as active; inconclusive = small, poorly fitted or top-dose-only effect, or another doubt; inactive = no such curve, though single readings can be large or run the other way
Target sequence (P00352 whole entry, looked up): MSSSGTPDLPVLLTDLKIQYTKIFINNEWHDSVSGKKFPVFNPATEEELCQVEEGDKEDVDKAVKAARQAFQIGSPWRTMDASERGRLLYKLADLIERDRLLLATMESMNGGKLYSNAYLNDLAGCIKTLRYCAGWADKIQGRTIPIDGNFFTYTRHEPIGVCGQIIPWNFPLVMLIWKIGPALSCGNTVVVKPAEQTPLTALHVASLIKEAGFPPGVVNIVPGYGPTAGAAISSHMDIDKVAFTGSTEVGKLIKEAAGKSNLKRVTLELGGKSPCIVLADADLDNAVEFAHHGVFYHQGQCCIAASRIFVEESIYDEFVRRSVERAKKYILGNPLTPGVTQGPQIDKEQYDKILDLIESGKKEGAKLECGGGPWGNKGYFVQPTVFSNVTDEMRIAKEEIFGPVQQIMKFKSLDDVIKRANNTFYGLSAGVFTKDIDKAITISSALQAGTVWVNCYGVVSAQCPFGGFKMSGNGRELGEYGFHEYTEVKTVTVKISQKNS
NPSR antag – blocks cAMP signaling of the human neuropeptide S receptor; Q6W5P4; CHO-NPSR cells, cAMP TR-FRET, antagonist mode; Potency, µM (top dose mostly 38.3 µM), usual class: inhibitors; hit rate 1% among 220,000; note: nearly all actives have a fitted effect of over 50% in size
HPGD block – blocks human HPGD enzyme activity | AID 894 | Potency, µM, usual class: inhibitors | purified HPGD, NADH fluorescence kinetic, PGE2 substrate | P15428 | hit rate 4.3% among 150,000; active = well fitted inhibition curve with a large enough effect, not every such curve was filed as active; inconclusive = small, poorly fitted or top-dose-only effect, or another doubt; inactive = no such curve, though single readings can be large or run the other way
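20 nM HPGD preincubated 15 min at room temperature with compound in 50 mM Tris-HCl pH 8, 0.01% Tween 20. Started with 1 mM NAD+ and 30 uM prostaglandin E2; NADH fluorescence (360/450 nm) read 5 times over 30-s intervals, last minus first.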
Tau fluor cs – counter-screen for tau fibril formation inhibitors; tau K18 P301L Alexa594 fluorescence, heparin fibrillization; Potency, µM (series often up to 57.7 µM); hit rate 0.93% among 280,000; AID 1463; note: nearly all actives have a fitted effect of over 55% in size
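Human tau K18 P301L (15 uM unlabeled, 0.24 uM Alexa 594-labeled) in 100 mM sodium acetate pH 7 with 20 uM heparin, 6 hr at 37 C. ThT 30 uM added, 1 hr ambient; Alexa 594 FP and total fluorescence read at 555/632 nm.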
Tau ThT inhib – tau fibrillization inhibition (ThT binding). Potency, µM (series often up to 57.4 µM), hits mostly inhibitors. P10636. recombinant tau K18 P301L, heparin-induced fibrillization, ThT fluorescence. hit rate 2.1% among 270,000; note: nearly all actives have a fitted effect of over 55% in size
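ThT emission at 510 nm, taken 1 hr after adding 30 uM dye, quantifies aggregates formed when 20 uM heparin acts on human tau K18 P301L for 6 hr at 37 C.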
Hits are given with their value; n = inactive; u = inconclusive; x = not tested or not shown; [ ] = another dose, or the depositor's remark. Unless noted, calls come from the whole dose curve; as a rule, active = well fitted curve in the direction sought with a large enough effect; inconclusive = small, poorly fitted or top-dose-only effect, or another doubt; inactive = no such curve, though single readings can be large; an effect the other way counts as inactive or inconclusive.

SMILES	Tau fibril FP	ALDH1A1 inh	NPSR antag	HPGD block	Tau fluor cs	Tau ThT inhib
Cc1cccc(N(C)S(=O)(=O)c2nnc(NC(=O)C3CCCCC3)s2)c1	n	x	x	x	n	n
COC(=O)c1cc(OC)c(OC)cc1NCC(=O)Nc1cccc(C(F)(F)F)c1	u	u	n	u	18µM[quencher]	u
CCCCC/C=C\C/C=C\C/C=C\C/C=C\CCCCCC(=O)NCC(=O)O	n	n	x	n	n	n
COc1ccc(S(=O)(=O)N(Cc2cccs2)C2CCCC2)cc1	n	8.9µM	n	n	n	n
CC(=O)N1CCC2(CC1)CCN(c1cccc(-c3ccccc3)c1)CC2	x	n	x	n	x	x
O=C(C1CCC(CNS(=O)(=O)c2cccc3cccnc23)CC1)N1CCc2ccccc21 (centres undefined)	n	1.26µM	u	u	n	n
Cc1cc(C)n2nc(C(=O)Nc3ccc4c(c3)OCO4)nc2n1	n	u	n	20µM	n	u
O=C(OCC(=O)N1CCN(S(=O)(=O)c2ccc(Cl)cc2)CC1)c1ccc([N+](=O)[O-])o1	n	25µM	n	x	n	n
CCCC12CN3CC(C)(CN(C1)C3c1ccc3c(c1)OCO3)C2=O (centres undefined)	n	2µM	n	n	n	n
CCOC(=O)C1=C(CC)Nc2ccccc2N=C1NC(=O)c1ccc(S(=O)(=O)N2CCCC2)cc1	n	14.1µM	n	x	n	n
CC(C)c1ccc(N(C(=O)c2csnn2)C(C(=O)NC(C)(C)C)c2cccnc2)cc1 (centres undefined)	n	0.71µM	n	x	n	n
Cc1ccc(S(=O)(=O)N(C)C)cc1NC(=O)CN1CCN(Cc2ccccc2)CC1	n	n	n	x	n	n
Fc1ccc(N2CCN(C(c3cccs3)c3nnnn3CCc3ccccc3)CC2)cc1 (centres undefined)	n	1µM	n	n	n	n
S=C(Nc1ccccc1Cl)Nc1ccc(Cl)cc1Cl	n	u	n	n	n	n
COC(=O)C1=CN(c2ccc(OC)cc2)C=C(C(=O)OC)C1c1ccc(C)c([N+](=O)[O-])c1	n	n	n	n	n	n
COc1ccc(Nc2nc(-c3sc(N)nc3C)cs2)cc1	u	7.1µM	n	n	u	8.9µM
COc1ccccc1CNC(=O)COc1ccccc1OC	n	n	u	n	n	n
CCS(=O)(=O)n1nc(-c2ccc(Cl)cc2)nc1SC	n	u	u	12.6µM	n	n
COc1ccc(S(=O)(=O)Nc2cc3c4c(oc3c3ccccc23)CC(C)(C)CC4=O)cc1	n	3.2µM	u	n	u	n
CC(C)n1c(SCCCc2ccccc2)nc2c1c(=O)[nH]c(=O)n2C	n	u	n	20µM	n	n
Cc1ccc(-n2[nH]c(C)c(/C=N/Nc3ccc([N+](=O)[O-])cc3[N+](=O)[O-])c2=O)cc1	10µM	u	n	n	3.2µM[quencher]	1.6µM
CCOc1ccc(NC(=O)Cn2c(C)cc3ccccc3c2=O)cc1	u	x	x	x	n	u
CCc1nnc(NS(=O)(=O)c2ccc(NC(=S)NC(=O)c3ccc(OC)c(OC)c3)cc2)s1	n	7.9µM	n	u	n	n
O=c1cnc2cnc(Oc3cccc(Cl)c3)nc2n1C1CC1	x	n	x	n	x	x
CCn1c(C(=O)N2CCCC(C(=O)NCCCc3ccccc3)C2)cc2sccc21 (centres undefined)	n	u	n	n	n	n
SMILES	Tau fibril FP	ALDH1A1 inh	NPSR antag	HPGD block	Tau fluor cs	Tau ThT inhib
O=C(CCn1c(=O)c2sccc2n(CC(=O)OCc2ccccc2)c1=O)NCc1ccccc1	n	u	n	n	n	n
O=C(COc1ccccc1[N+](=O)[O-])N1CCN(S(=O)(=O)c2ccccc2)CC1	n	n	n	x	n	n
NC(=O)c1ccccc1NC(=O)CCc1ccccc1	n	n	n	n	n	n
CC(C)(C)c1cc(C(c2cccnc2)N2CCN(CCO)CC2)cc(C(C)(C)C)c1O (centres undefined)	u	u	u	14µM	n	20µM
Cc1csc(Sc2nc3c(c(=O)[nH]c(=O)n3C)n2Cc2ccccc2Cl)n1	n	u	n	x	n	n
Cc1cc(C(=O)CCl)c(C)n1-c1cccc(S(=O)(=O)N2CCOCC2)c1	n	0.178µM	n	x	n	u
Cc1ccccc1Nc1nc(-c2sc(NC(=O)c3ccc([N+](=O)[O-])cc3)nc2C)cs1	n	u	n	n	10µM[quencher]	4µM
Cc1ccc(S(=O)(=O)Nc2c(C)nc3nc[nH]n3c2=O)c(C)c1	n	n	n	x	n	n
O=c1[nH]c2ccc(NC(=S)Nc3ccccc3Cl)cc2[nH]1	n	6.3µM	n	22µM	n	u
COc1cc(OC)cc(C(=O)NCc2ccc3c(c2)CCN3C(=O)c2ccccc2)c1	n	x	x	x	n	n
COC(=O)c1ccc(Oc2nc3c(c(=O)n(C)c(=O)n3C)n2C(C)C)cc1	n	x	x	x	n	n
O=C(NCCN1C(=O)CCC1=O)c1ccncc1	n	n	n	x	n	n
Cc1[nH]c2ccccc2c1C(c1ccccc1)c1ccc(Cl)s1 (centres undefined)	u	x	x	x	7.1µM[quencher]	u
Clc1ccc(CSCc2ccc(Cl)cc2Cl)c(Cl)c1	x	n[13.5 µM]	x	n	x	x
COc1cccc(/C=N/NC(=O)CCn2c3ccccc3c3ccccc32)c1	u	n	n	n	n	n
COc1ccc(Cn2nnnc2C(c2cccs2)N2CCCCCC2)cc1 (centres undefined)	n	12.6µM	n	n	n	n
O=C(NC1CCCC1)C(c1cccnc1)N(C(=O)c1csnn1)C1CCCC1 (centres undefined)	n	u	n	n	n	n
CCn1c(O)c(N=NC(=O)CNc2cccc(C)c2)c2ccccc21	n	28µM	n	n	u	u
O=C1/C(=C/c2cccnc2)Oc2cc(OS(=O)(=O)c3ccccc3)ccc21	n	3.16µM	n	u	n	u
Oc1ccc(Br)cc1-c1nc2cnccn2c1NC1CCCC1	u	u	n	n	12.6µM[quencher]	u
Cc1ccc(-c2cn3c(n2)sc2cc(C(=O)NC4CCCc5ccccc54)ccc23)cc1 (centres undefined)	n	x	x	x	n	n
COc1ccc(S(=O)(=O)NCc2cccs2)cc1	n	10µM	n	n	n	n
CCCCCOc1ccc(/C=C/C(=O)Nc2sc(C(C)=O)c(C)c2C(=O)OCC)cc1OC	n	x	x	x	n	n
COc1ccccc1/C=C/C(=O)Nc1nc(N)n(-c2ccccc2)n1	n	x	n	x	n	u
C=CCn1c(O)c(N=O)c2cc(C)ccc21	n	n	n	x	n	u
SMILES	Tau fibril FP	ALDH1A1 inh	NPSR antag	HPGD block	Tau fluor cs	Tau ThT inhib
Cc1ccc(NC(=O)CSC(N)=O)cc1Cl	u	3.55µM	n	n	n	u
CC1(C(=O)OCc2cc(=O)n3cc(Br)ccc3n2)CC1(Cl)Cl (centres undefined)	n	20µM	n	x	n	n
COc1ccc2[nH]c(C)c(CCN(Cc3cccs3)C(=S)Nc3cccc(F)c3)c2c1	n	u	n	n	10µM[quencher]	u
O=C(CCn1nc(-c2ccc(Cl)cc2)c2ccccc2c1=O)Nc1ccc(OC(F)(F)F)cc1	n	x	x	x	n	n
CCOC(=O)N=Nc1c(O)n(Cc2ccccc2)c2ccccc12	n	8.9µM	n	x	n	n
CCNC(=O)COc1ccc(-c2ccccc2)cc1	n	n	n	n	n	n
CN(C)c1ccc(-c2cc([C@H]3[C@@H]4C=CCC[C@@]4(C)C(=O)N3Cc3ccccc3)ccc2F)cc1	n	x	u	x	n	u
